# Experimental data taken from PubChem BioAssay (NCI).
# Compounds without any hit were thinned out: in the full panel of roughly 79,000, 15% have a hit. Unmarked numbers belong to inactive results. Active and inactive are the calls of the source. Cut-off read from the data, not from the text of the source: active = growth inhibition above about 70%; inactive = the rest.
# What was measured:
# [1] = NCI Yeast Anticancer Drug Screen. Data for the rad50 strain (AID 155);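 note: 0% = growth of vehicle-only cultures of the same strain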; conditions: S. cerevisiae rad50 strain growth inhibition; at 50.0 µM; active compounds read high
# Summary of the method: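 Genetically altered yeast (DNA repair pathway); compound treatment; growth inhibition vs vehicle ctrl.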
# [2] = NCI Yeast Anticancer Drug Screen. Data for the mec2-1 strain (AID 157); conditions: S. cerevisiae mec2-1 strain, at 50.0 µM, active compounds read high
# Summary of the method: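 Readout is yeast growth inhibition, normalised to vehicle-treated controls, in the mec2-1 strain exposed to compound.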
# [3] = NCI Yeast Anticancer Drug Screen. Data for the sgs1 mgt1 strain (AID 161);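 note: 0% = growth of cultures given vehicle only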; conditions: S. cerevisiae sgs1 mgt1 strain, at 50.0 µM, active compounds read high
# Summary of the method: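 This yeast growth screen uses a strain with defined DNA-repair lesions; compound-treated growth is compared with vehicle-treated growth.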
# [4] = NCI Yeast Anticancer Drug Screen. Data for the cln2 rad14 strain (AID 165);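 note: 0% = growth equal to vehicle treated cultures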; conditions: S. cerevisiae cln2 rad14 strain, at 50.0 µM, active compounds read high
# Summary of the method: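 Relative to vehicle controls, growth inhibition of compound-treated cln2 rad14 yeast was recorded.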
# [5] = NCI Yeast Anticancer Drug Screen. Data for the bub3 strain (AID 167); conditions: S. cerevisiae bub3 mutant strain, at 50.0 µM, active compounds read high
# Summary of the method: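 Yeast carrying a defined mutation is treated with each compound, and growth is compared with that of vehicle-exposed cells to give inhibition.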
# [6] = NCI Yeast Anticancer Drug Screen. Data for the mlh1 rad18 strain (AID 175); conditions: S. cerevisiae mlh1 rad18 strain growth inhibition; at 50.0 µM; active compounds read high
# Summary of the method: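 Test agents were incubated with a yeast strain of defined genotype (DNA damage repair defect). Inhibition of growth was derived by comparison with vehicle-exposed cultures.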
SMILES,growth inhibition [1] [%],growth inhibition [2],growth inhibition [3] [%],growth inhibition [4] [%],growth inhibition [5] [%],growth inhibition [6]
O=C(CC1(O)C(=O)Nc2ccccc21)c1ccc(O)cc1O (stereo not drawn),13.2,15.4%,12.1,26.4,14.3,18.6%
O=C(O)C(Br)C(Br)C(=O)Nc1cccc(Cl)c1 (stereo not drawn),0.5,-47.2%,21.2,-27.8,5.75,20.2%
CC(C)c1ccccc1OC(=O)NC1CCCCC1,1.9,20.7%,7.25,0.15,14.7,3.95%
O=C1OC(=O)C2C1C1C=CC2C1(c1ccccc1)c1ccccc1 (stereo not drawn),9.05,4.25%,8.95,-5.65,25.5,7%
COC(=O)CC(=O)c1cccc([N+](=O)[O-])c1,8.95,-22.1%,-3.15,16.5,-26.8,0.15%
NC(=O)OC1CCN(c2cccc(Cl)c2)C1 (stereo not drawn),-8.1,-22.3%,-16.1,23.5,-18.8,1.75%
CN1Cc2ccccc2[C@H]2C(c3ccccc3)=NN(c3ccccc3)[C@H]21,39.6,26.9%,59.2,9.6,41.2,37.2%
C/C=C/C(=O)N1C(=O)OC[C@@H]1c1ccccc1,37.4,54.5%,49.7,46.6,53.6,31.9%
C#CC(C)(O)CC(C)C (stereo not drawn),1.9,-1.2%,-8.6,-73.7,6.65,-71.7%
CCCCC(CC)(SC(CC)C(N)=O)C(N)=O (stereo not drawn),-2.2,-0.55%,16.9,20.1,5.75,-5%
CC1CCCC2C(=O)OC(=O)C12 (stereo not drawn),-5.3,-9.6%,-13.1,-60.6,-21.1,-11.4%
BrC1CCC(Br)CC1 (stereo not drawn),7.1,-11.1%,-8.45,-12.9,-2.3,-9.7%
COC(=O)N/N=C/c1ccc(C)cc1,-4.1,-8.05%,-10,-37.9,-3.9,-4.1%
CCCCCCCCCCCCCCCCCCN=C=O,-23.6,-45.8%,-17.8,-10.8,-31.8,-39%
COC1c2ccccc2C=CN1c1ccc([N+](=O)[O-])cc1[N+](=O)[O-] (stereo not drawn),61.8,70.4% (active),69.2,27.4,59.1,71.2% (active)
NC(=O)C(=O)n1ncc(Cl)c(Cl)c1=O,2.65,-3%,1.05,6.55,8.25,-4.1%
COC(=O)CCc1nc2ccccc2c(=O)[nH]1,6.45,1.05%,-6.05,-35.8,-14.9,-12.4%
O=C(Nc1c[nH]c(=O)[nH]c1=O)Oc1ccccc1,-5.65,-6.7%,-4.8,-1,-50,5.05%
CC(C)CCCC(C)C1CCC2C3CC=C4C(C)(C)C(OC(=O)c5ccccc5)CCC4(C)C3CCC12C (stereo not drawn),13.9,-6.6%,-4.35,-4.35,5.85,-1.3%

SMILES,growth inhibition [1] [%],growth inhibition [2],growth inhibition [3] [%],growth inhibition [4] [%],growth inhibition [5] [%],growth inhibition [6]
COc1cc(C(C)S(=O)(=O)O)ccc1O (stereo not drawn),-19.6,1.7%,8.45,-12.6,4.9,-5.55%
COc1ccc2c(c1)CCCN1Cc3cc(OC)c(OC)cc3CC21 (stereo not drawn),-29.7,8.65%,-33.8,14,-1.1,-3.9%
CN(C)CCNC(=O)c1cccc(C(C)(C)C)c1[N+](=O)[O-],-11.2,-30.1%,-18.9,0.35,-19.1,-20%
Clc1ccc(-c2cc3ccccc3[nH]2)cc1,23.9,-3.3%,-1.25,-32.4,2.4,-5.05%
CCOc1ccccc1NC(=O)C1=C(C)NC(C)=C(C(=O)Nc2ccccc2OCC)C1c1ccc([N+](=O)[O-])cc1,-20.3,27.2%,-3,-4.9,30.8,-7.2%
N#CC(C(=O)/C(=N\Nc1nc(=S)[nH]n1N)C(C#N)c1ccc(Cl)cc1)c1ccc(Cl)cc1 (stereo not drawn),-13.3,-10%,-28.6,4.45,-4.4,-4.95%
COc1ccc(NC2=CC(=O)c3ccccc3C2=O)cc1,0.4,5.55%,4.1,-35,18.2,-7.1%
NS(=O)(=O)c1ncc(C(=O)N2CCN(Cc3ccccc3)CC2)[nH]1,-6.15,-7.75%,7.2,-11.7,1.05,6.95%
c1ccc2c(CN3CCN(Cc4c[nH]c5ccccc45)CC3)c[nH]c2c1,17.1,-8.75%,-14.5,-13.8,-2.8,-21.9%
Nc1ccccc1NC(=O)c1nc2ccccc2[nH]1,1.55,15.2%,19.6,6,7.8,4.5%
O=c1[nH]c2cc([N+](=O)[O-])ccc2nc1/C(=N\Nc1ccccc1)C(O)c1ccc2c(c1)OCO2 (stereo not drawn),26.5,5.4%,21.6,29.4,10.2,41.1%
CC(=O)Nc1cc(=O)[nH]c2c1CCC2,-4.05,5.25%,-1.8,-16.4,-3.6,-4.7%
Nc1[nH]c(=S)[nH]c(=O)c1N=O,-2.75,-2.55%,-5.75,-14.7,-4.1,3.95%
O=C1OCCCC1(Cc1ccccc1)Cc1ccccc1,44.6,-7.7%,37.4,-16.1,39.6,16.5%
CC1(C)C2CCC13CS(=O)(=O)N1O[C@]13C(=O)O2 (stereo partly drawn),19.3,2.7%,6.55,15.1,-1.05,31.9%
Cc1cc2ccccc2nc1-c1ccncc1,3.45,-3.15%,-7.35,-44.6,-6.75,1.2%
CCOC(OCC)C1CC=CCC1 (stereo not drawn),0.1,-1.65%,-6.7,-13.1,-6.4,-0.95%
Clc1ccc(Cl)c(-c2csc(-c3cccnc3)n2)c1,4.95,-11.6%,12.5,-34.5,7.6,17.9%
C1CCN=C(N2CCCCCC2)CC1,-16.9,-4.2%,-5.8,-33,13.6,-6.25%
